This note sets out measurements from PubChem BioAssay (NCI).

Compounds without any hit were thinned out: in the full panel of roughly 83,000, 20% have a hit.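 Each cell line was grown in a 96-well plate and treated with one concentration of compound for 48 hours. Values below 10 were considered active.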 Unmarked numbers belong to inactive results. The source made the active and inactive calls.

Test systems include SR leukemia; RPMI-8226 leukemia; OVCAR-8 ovarian; OVCAR-5 ovarian; OVCAR-4 ovarian; SK-OV-3 ovarian; IGROV1 ovarian; OVCAR-3 ovarian; HS 578T breast; NCI/ADR-RES ovarian; T-47D breast; BT-549 breast; MDA-MB-435 melanoma; SW-620 colon; MCF7 breast; HCT-116 colon; HCC-2998 colon; KM12 colon.
Common to all, as to assay: NCI-60 one-dose screen, 48 h (100 = growth as untreated, 0 = no growth, -100 = all killed)
Holding throughout (conditions): 10 µM unless noted

Turning to `C[C@@H]1CCCCCCCCC[C@H](O)C(=O)C[C@@H](SC[C@@H](O)C(=O)O)C(=O)O1`, the growth was 74.4% in the assay with SR leukemia; -2.38% (active) in the assay with RPMI-8226 leukemia; 94.5% in the assay on OVCAR-8 ovarian; 104% with OVCAR-5 ovarian; 110% in the assay on OVCAR-4 ovarian; 104% in the assay on SK-OV-3 ovarian. Further, the growth in the assay with IGROV1 ovarian is 115%; in the assay with OVCAR-3 ovarian, 107%; in the assay on HS 578T breast, 113%; in the assay with NCI/ADR-RES ovarian, 106%; in the assay with T-47D breast, 75.8%; in the assay on BT-549 breast it was 91.8%. The growth in the assay with MDA-MB-435 melanoma is 103%; in the assay with SW-620 colon it was 103%; with MCF7 breast, 33.9%; in the assay on HCT-116 colon, 54.5%; with HCC-2998 colon it was 109%; in the assay with KM12 colon it was 95.8%.
`COc1cnc2c(c1)C(=O)c1c-2n(CCCNC(C)C)c(=O)c2cc([N+](=O)[O-])ccc12`: the growth with SR leukemia is -7.62% (active); in the assay on RPMI-8226 leukemia, -25.1% (active); in the assay on OVCAR-8 ovarian, -47.6% (active); in the assay with OVCAR-5 ovarian, -46.6% (active); with OVCAR-4 ovarian it was -68.9% (active); in the assay on SK-OV-3 ovarian, -66.8% (active). Besides, the growth is -56.4% (active) in the assay with IGROV1 ovarian; -74.3% (active) with OVCAR-3 ovarian; -31% (active) with HS 578T breast; -39.9% (active) in the assay on NCI/ADR-RES ovarian; -24.9% (active) in the assay on T-47D breast; -63.1% (active) with BT-549 breast. The growth is -95.8% (active) with MDA-MB-435 melanoma; -38.8% (active) in the assay on SW-620 colon; -47.4% (active) in the assay with MCF7 breast; -51% (active) with HCT-116 colon; -83.4% (active) in the assay with HCC-2998 colon; -39.8% (active) in the assay on KM12 colon.
With `Nc1c2c(nc3ccc(Cl)cc13)CC(c1ccc(O)cc1)CC2=O` (stereo not given), the growth in the assay on SR leukemia is 31.8%; with RPMI-8226 leukemia, 34.9%; in the assay with OVCAR-8 ovarian, 75.5%; in the assay with OVCAR-5 ovarian, 91.9%; in the assay on OVCAR-4 ovarian, 81.3%; with SK-OV-3 ovarian, 68.7%. Moreover, the growth was 49.3% with IGROV1 ovarian; 25.3% in the assay with OVCAR-3 ovarian; 46.1% in the assay on HS 578T breast; 54.8% in the assay on T-47D breast; 53.3% in the assay with BT-549 breast; -38.5% (active) with MDA-MB-435 melanoma. The growth in the assay on SW-620 colon is 33.8%; with MCF7 breast, 25.1%; in the assay on HCT-116 colon it was 26.2%; with HCC-2998 colon, 77.9%; in the assay on KM12 colon, 26.7%.
For the molecule `C[C@H]1[C@H]2C3=CC[C@@H]4[C@@]5(C)C/C(=C/c6ccco6)C(=O)C(C)(C)[C@@H]5CC[C@@]4(C)[C@]3(C)CC[C@@]2(C(=O)N2CCOCC2)CC[C@@H]1C`, the growth with SR leukemia was 29.4%; in the assay on RPMI-8226 leukemia, 40.4%; in the assay with OVCAR-8 ovarian it was 54.7%; with OVCAR-5 ovarian, 96.6%; with OVCAR-4 ovarian, 50.1%; with SK-OV-3 ovarian, 107%. Also, the growth in the assay on IGROV1 ovarian is 56.5%; in the assay on OVCAR-3 ovarian, 55.6%; in the assay on HS 578T breast it was 77.9%; with NCI/ADR-RES ovarian it was 83.1%; in the assay with T-47D breast, 32%; with BT-549 breast, 75.8%. Besides, the growth in the assay with MDA-MB-435 melanoma is 97.1%; in the assay on SW-620 colon, 25.3%; in the assay on MCF7 breast, 39.4%; with HCT-116 colon it was 26.9%; in the assay with KM12 colon, 54.2%.
`CC1(C)c2ccccc2C(=O)C1(Br)Cc1ccccc1` (stereo not given): the growth with SR leukemia was 53.5%; in the assay on RPMI-8226 leukemia, 46.8%; in the assay on OVCAR-8 ovarian it was 93%; in the assay on OVCAR-5 ovarian it was 73.7%; in the assay with OVCAR-4 ovarian, 63.6%; with SK-OV-3 ovarian it was 110%. The growth in the assay with IGROV1 ovarian was 92.5%; with OVCAR-3 ovarian, 65.4%; in the assay with HS 578T breast, 84.1%; with NCI/ADR-RES ovarian, 72.8%; in the assay on T-47D breast, 60.6%; in the assay on BT-549 breast, 105%. In addition, the growth in the assay on MDA-MB-435 melanoma was 61.3%; in the assay on SW-620 colon it was 36.6%; in the assay on MCF7 breast it was 81.3%; in the assay with HCT-116 colon, 54.9%; with KM12 colon it was 90.9%.
As to `COc1cccc(-c2nn(-c3ccccc3)cc2-c2ccnc(NCCCNS(=O)(=O)c3ccccc3)c2)c1`, the growth in the assay with SR leukemia was 2.99% (active); in the assay on RPMI-8226 leukemia, 18.4%; with OVCAR-8 ovarian, 16%; in the assay with OVCAR-5 ovarian, 67.2%; in the assay with OVCAR-4 ovarian, 39.6%; in the assay with SK-OV-3 ovarian, 43%. For the same molecule, the growth in the assay on IGROV1 ovarian was 31.3%; in the assay on OVCAR-3 ovarian it was 41.3%; with HS 578T breast it was 37.5%; in the assay with T-47D breast, -4.99% (active); with BT-549 breast it was 35.7%; with MDA-MB-435 melanoma, 37.4%. Also, the growth with SW-620 colon is 46.5%; in the assay on MCF7 breast it was 18.2%; in the assay on HCT-116 colon it was 25.7%; in the assay on HCC-2998 colon it was 19.7%; in the assay with KM12 colon it was 29.6%.
For `Cn1cc(-c2csc(-c3cn(CCCN4CCCCC4)c4ccc(Br)cc34)n2)c2cccnc21`, the growth was -48.9% (active) with SR leukemia; -35.3% (active) in the assay with RPMI-8226 leukemia; -16.4% (active) in the assay with OVCAR-8 ovarian; 30.8% in the assay on OVCAR-5 ovarian; 32.3% in the assay on OVCAR-4 ovarian; 75.2% in the assay on SK-OV-3 ovarian. For the same molecule, the growth in the assay with IGROV1 ovarian is -20.1% (active); in the assay with OVCAR-3 ovarian, -75.6% (active); in the assay on HS 578T breast, 60.8%; with T-47D breast, 21.8%; in the assay on BT-549 breast, 70.9%; in the assay with MDA-MB-435 melanoma, -69.5% (active). Moreover, the growth was -74.3% (active) in the assay with SW-620 colon; -64.6% (active) in the assay on MCF7 breast; -89.5% (active) with HCT-116 colon; 85.5% in the assay on HCC-2998 colon; 9.18% (active) with KM12 colon.
Turning to `COc1ccc(-c2cc(-c3c(C)oc4cc5occc5c(OC)c4c3=O)nc(N)c2C#N)cc1OC`, the growth in the assay with SR leukemia was 5.99% (active); in the assay with RPMI-8226 leukemia, 55.2%; with OVCAR-8 ovarian, 61.2%; in the assay with OVCAR-5 ovarian, 92.9%; in the assay with OVCAR-4 ovarian, 74.6%; in the assay with SK-OV-3 ovarian it was 75.7%. Also, the growth in the assay on IGROV1 ovarian is 51.8%; with OVCAR-3 ovarian, 77.4%; with HS 578T breast, 53.5%; in the assay with NCI/ADR-RES ovarian, 61.9%; in the assay with T-47D breast, 41.2%; in the assay on BT-549 breast, 70.8%. The growth in the assay on MDA-MB-435 melanoma is 17.6%; in the assay on SW-620 colon it was 57.5%; in the assay on MCF7 breast, 24.8%; in the assay with HCT-116 colon, 53.7%; in the assay with KM12 colon, 59.6%.
As to `C=C1C(=O)O[C@H]2[C@H]1CC/C(Cn1cc(-c3ccc(F)cc3)nn1)=C\CC[C@@]1(C)O[C@@H]21`, the growth in the assay on SR leukemia was -15.1% (active); in the assay with RPMI-8226 leukemia it was -34.1% (active); in the assay on OVCAR-8 ovarian, -16% (active); with OVCAR-5 ovarian it was -1.87% (active); with OVCAR-4 ovarian, 13.7%; with SK-OV-3 ovarian, 102%. In addition, the growth in the assay on IGROV1 ovarian was -40.3% (active); in the assay with OVCAR-3 ovarian, -91.3% (active); in the assay on HS 578T breast, 58.1%; in the assay on NCI/ADR-RES ovarian, 35.6%; with T-47D breast, -48.1% (active); in the assay on BT-549 breast, 43.5%. For the same molecule, the growth in the assay on MDA-MB-435 melanoma is -31.4% (active); in the assay with SW-620 colon it was -40.6% (active); with MCF7 breast, -55.6% (active); with HCT-116 colon it was -86% (active); with KM12 colon it was 54.6%.
